Data published in PubChem BioAssay (NCATS).
Inconclusive results are not listed. Values without a mark were called inactive. Calls of active or inactive are those of the source. Calls come from the whole dose curve; as a rule, active = well fitted inhibition curve with a large enough effect; inconclusive = small, poorly fitted or top-dose-only effect; inactive = flat fitted curve, though single readings scatter.

biological target: Glutathione peroxidase 1 (Homo sapiens) (UniProt P07203); assay: Primary qHTS Assay for Inhibitors of Recombinant Selenoprotein Glutathione Peroxidase 1 (GPX1) (AID 1845191); settings: recombinant GPX1, GR-coupled NADPH fluorescence, 15 min; series mostly up to 48.8 µM; activity, negative = inhibition: at the top concentration; note: nearly all actives have a fitted effect of over 65% in size
Summary of the method: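 NADPH consumption tracked by fluorescence at 340/450 nm between t=0 and t=15 min, room temperature. Final mix: 10 nM GPX1, 100 nM glutathione reductase, 1 mM GSH, 0.5 mM NADPH, 0.5 mM cumene hydroperoxide, 0.01% BSA; 30 min compound–enzyme preincubation.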
% is set by controls: 0 for no effect and ±100 for the full control effect.

Glutathione peroxidase 1 (Homo sapiens), sequence (P07203 whole entry, looked up): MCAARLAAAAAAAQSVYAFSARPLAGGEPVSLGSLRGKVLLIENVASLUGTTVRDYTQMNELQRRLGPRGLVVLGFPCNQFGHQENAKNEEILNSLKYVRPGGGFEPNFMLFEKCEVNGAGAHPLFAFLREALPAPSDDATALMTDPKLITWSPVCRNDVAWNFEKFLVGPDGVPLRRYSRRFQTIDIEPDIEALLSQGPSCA

SMILES	Potency	activity, negative = inhibition	outcome
CCCCC(=O)OCC(=O)[C@]1(O)Cc2c(O)c3c(c(O)c2[C@@H](O[C@H]2C[C@H](NC(=O)C(F)(F)F)[C@H](O)[C@H](C)O2)C1)C(=O)c1c(OC)cccc1C3=O	inactive		
CNC(=O)c1ccc2cc([C@@]3(O)CCn4cncc43)ccc2c1		0.23%	
C=C1CC[C@@H]2[C@](C)(CO)[C@H](O)CC[C@@]2(C)[C@@H]1C/C=C1/C(=O)OC[C@H]1O		3.34%	
C=CC1(C)CC2=CCC3C(C)(C(=O)O)CCCC3(C)C2CC1OC(C)=O (configuration not stated)		-14.8% [at 27.7 µM]	
NCc1ccc(OCCCc2sc(-c3ccc4c(c3)/C(=N/Nc3nc5ccccc5s3)CCC4)nc2C(=O)O)cc1		1.71%	
O=C(O)c1ccc(CCCc2ccc(OCCc3ccc(F)cc3)cc2)o1			inactive
Cc1c(-c2ccnn2C)cc(C(=O)NCc2ccc(S(C)(=O)=O)cn2)c(=O)n1-c1cccc(C(F)(F)F)c1	inactive		
O=C(c1ccc(C#Cc2cccc(F)c2)cn1)N1CC2CC2C1 (configuration not stated)			inactive
CCOc1nc2cccc(C(=O)OCc3oc(=O)oc3C)c2n1Cc1ccc(-c2ccccc2-c2noc(O)n2)cc1	inactive		
CC(O)C(O)/C=C/C=C/C(=O)O[C@@H]1C=C2COC(=O)[C@]2(O)[C@@]2(C)CCCC(C)(C)C12 (some centres not stated)		2.4% [at 27.7 µM]	
C=C1C2=CC(O)C(C)C1(C)CC/C(C)=C/CCC1(C)OC1C2=O (configuration not stated)		-8.53% [at 27.7 µM]	
CC1(C)O[C@@H]2C[C@H]3[C@@H]4CCC5=CC(=O)C=C[C@]5(C)[C@H]4[C@@H](O)C[C@]3(C)[C@]2(C(=O)CO)O1			inactive
C=C(C)[C@@H]1CC[C@](C)(O)[C@@H](OC(=O)c2ccccc2)C1			inactive
CCCOc1ccn2c(C(C)=O)cc(-c3ccccc3S(C)(=O)=O)c2c1	inactive		
Nc1ccn([C@@H]2C(F)=C(CO)[C@@H](O)[C@H]2O)c(=O)n1		-4.85%	
C[C@@H]1O[C@@H](O[C@@H]2[C@@H](O)[C@H](O[C@@H]3[C@@H](O)[C@@H](O)[C@H](O[C@H]4[C@H](OC(=O)[C@]56CCC(C)(C)C[C@H]5C5=CCC7[C@@]8(C)C[C@H](O)[C@H](O[C@@H]9O[C@H](C(=O)O)[C@@H](O)[C@H](O)[C@H]9O)[C@@](C)(CO)C8[C@H](O)C[C@@]7(C)[C@]5(C)CC6)OC[C@H](O)[C@@H]4O)O[C@H]3C)OC[C@H]2O)[C@H](O)[C@H](O)[C@H]1O (some centres not stated)			inactive [at 9.52 µM]
C[C@@H]1CC[C@H]2C(C)(C)[C@H](O)[C@H](O)C[C@]2(C)[C@@]12Cc1c(O)cc3c(c1O2)CNC3=O		-9.27% [at 27.7 µM]	
OC[C@H]1O[C@@H](Oc2cc(O)cc(-c3cc4ccc(O)cc4o3)c2)[C@H](O)[C@@H](O)[C@@H]1O		-16.8% [at 27.7 µM]	
CC1(C)CCC(C)(C)c2cc([C@@H](O)C(=O)Nc3ccc(C(=O)O)cc3F)ccc21			inactive
CC1(C)CC2C(C1)C1(C)CCC13OC3(CO)C2O (configuration not stated)			inactive
c1ccc(C(OC2CCN(CCCc3nn[nH]n3)CC2)c2ccccc2)cc1		-8.6%	
COc1cc(NC(=O)c2ccccn2)ccc1Cl			inactive
CC1(C)C(O)CCC2(C)C1C(O)C=C1COC(=O)C12O (configuration not stated)			inactive
Oc1ccc([C@H]2COc3cc(O)ccc3C2)cc1		-0.304%	
CC(C)(O)C1CCC2(C)C3C(O)C4C(C13)C42CO (configuration not stated)		-0.156%	
CC(C)C(=O)OCC(=O)[C@@]12O[C@H](C3CCCCC3)O[C@@H]1C[C@H]1[C@@H]3CCC4=CC(=O)C=C[C@]4(C)[C@H]3[C@@H](O)C[C@@]12C			inactive
C=CCc1ccc(O[C@@H]2O[C@H](CO[C@@H]3O[C@H](CO)[C@@H](O)[C@H](O)[C@H]3O)[C@@H](O)[C@H](O)[C@H]2O)c(O)c1			inactive [at 27.7 µM]
